Source: PubChem BioAssay (NCI)
“And” between values parts separate entries of the source, which are not always exact repeats. Equal values may be shown once. About 83,000 compounds went through this panel and 20% of them were active in at least one assay; those are over-represented in the sample as a whole.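 Note: values are percent growth. 100 is the growth of untreated cells, values between 100 and 0 indicate rising inhibition; between -100 and 0 indicates cell death.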 The source made the active and inactive calls. How the source made its calls: active means growth percent below 10; inactive means the rest.

These compounds were tested on HL-60(TB) leukemia (assay: NCI-60 one-dose screen, 48 h (100 = growth as untreated, 0 = no growth, -100 = all killed)). Details: 10 µM unless noted.

| Compound | growth |
| --- | --- |
| Nc1c(C(=O)Nc2ccccc2)sc2nc3c(cc12)C(O)CCC3 (stereo not given) | -8.34% (active) |
| O=c1c2sc3ncccc3c2nnn1-c1ccccc1 | 106% (inactive) |
| CNC(=O)CN1CCC(Oc2cc3c(Nc4cccc(Cl)c4F)ncnc3cc2OC)CC1 | 86.9% (inactive) |
| CCOC(=O)C(N)Cc1cc(I)c(O)c(I)c1 (stereo not given) | 99.9% (inactive) and 132% (inactive) |
| CCCCCCCCCCCCCCCCNC(=O)Nc1ccc(C)c(NC(=O)NCCCCCCCCCCCCCCCC)c1 | 98.8% (inactive) |
| COc1ccc(N)c2c1C(=O)c1ccccc1C2=O | 45.8% (inactive) |
| Oc1cccc(-c2nc3sccn3c2-c2ccncn2)c1 | 99.2% (inactive) |
| CCOC(=O)c1cn2ncnc(Oc3ccc(NC(=O)NC4CCCCC4)c(Cl)c3)c2c1C | 70.9% (inactive) |
| CN(C)C1CCN(Cc2ccc(NC(=O)c3cncc(C#Cc4cnc(N)c5ncccc45)c3)cc2C(F)(F)F)CC1 | 73.6% (inactive) |
| CC1CN(Cc2ccco2)C(=S)N(c2ccccc2)C1=O (stereo not given) | 61.3% (inactive) |
| O=S(=O)(CC(O)(c1ccccc1)c1ccccc1)CC(O)(c1ccccc1)c1ccccc1 | 108% (inactive) |
| COc1cc(-c2cc(-c3ccc(N(C)C)cc3)nc(N3CCC(O)CC3)c2C#N)cc(OC)c1OC | -23.6% (active) |
| O=C1C[C@@H]2/C(=C(O)\C=C\c3ccccc3)C(=O)C=C[C@@H]2O1 | 13.3% (inactive) |
| Cc1nn(-c2nc3ccccc3[nH]2)c2c1C(c1ccc(OCC(N)=O)cc1)CC(=O)N2 (stereo not given) | 113% (inactive) |
| C=C1C(=O)O[C@H]2[C@H]1CC/C(COC(=O)NCCc1ccc(OC)c(OC)c1)=C\CC[C@@]1(C)O[C@@H]21 | 30.7% (inactive) |
